SMILES strings stand for the structures. Inconclusive results are not listed. Calls of active or inactive are those of the source. Unless noted, the limit is not given here; nearly all actives have AC50 up to about 26 µM.

A word on the AC50: it is the midpoint of the concentration-response curve, whichever way the signal moves. For orientation: IC50 means the midpoint of a concentration-inhibition curve.

Test [1] in a line: growth inhibition of DIPG glioma cells, dose response, cell-based, SU-DIPG-XVII, MIPE5.0, CellTiter-Glo, qHTS (AID 1347060).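 As to AC50: cells exposed to compound for 48 hours before viability readout.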 The note with it: SU-DIPG-XVII viability, CellTiter-Glo ATP luminescence.
A short description of test [2]: growth inhibition of DIPG glioma cells, dose response, cell-based, SU-DIPG-XIII, MIPE5.0, CellTiter-Glo, qHTS (AID 1347064; cut-off not given, nearly all actives have AC50 up to about 23 µM;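 as to AC50: cells exposed to compound for 48 hours before the viability read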). The note with it: SU-DIPG-XIII viability, CellTiter-Glo ATP luminescence. (ATP-based viability assays read luminescence as a measure of living cells.)
Test [3] can be described thus: viability loss in pontine glioma line – cell-based, SU-DIPG-XXV, MIPE5.0, CellTiter-Glo, qHTS, dose response (AID 1347065).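 Also: cells exposed to compound for 48 hours before ATP readout.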 As to conditions: CellTiter-Glo ATP luminescence.
A short description of test [4]: JHH-DIPG-1 glioma cell viability, MIPE5.0 library, CellTiter-Glo luminescence, qHTS (AID 1347067).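 Also: cells exposed to compound for 48 hours before readout.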 As to conditions: JHH-DIPG-1 glioma viability, CellTiter-Glo ATP luminescence.
Test [5] in a line: SU-DIPG-XXV glioma cell viability, MIPE5.0 library, qHTS (AID 1347068; cut-off not given, nearly all actives have IC50 up to about 30 µM;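 as to IC50: cells exposed to compound for 48 hours before viability readout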). (In general: Quantitative high-throughput screening tests each substance at several concentrations.)
Test [6] can be described thus: sensitizers of A549 cells to miR-34 induction, primary screen, imaging, A549 dox-inducible miR-34, nuclei and caspase counts (AID 1347080;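 active = compounds whose cell count with miR-34 switched on is under 0.7 times the count with it off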). As to conditions: A549 miR-34 inducible, Hoechst nuclei count, 48 h.
Test [7] is described as follows: survival rescue of mitochondrial mutant cells in low glucose, primary screen, MELAS cybrids, Rieske KO mouse fibroblasts, CellTiter-Glo (AID 1508586;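 active = mean z-score across replicates of 1.96 or higher in either the MELAS or the Rieske mutant cell line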;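 also: z relative to plate mean and SD of compound and empty wells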).
Where [8] appears, read: stronger effect = lower value, cell number ratio, induced over uninduced.
[9] abbreviates: measured here: relative caspase fold change +Dox/-Dox.
Setting [10] is: measured here: total cells with miR-34 induction, stronger effect = lower value.
[11] abbreviates: measured here: total cells without miR-34 induction.
Where [12] appears, read: MELAS cybrid survival, CellTiter-Glo 48 h, stronger effect = higher value.
The mark [13] stands for this setting: Rieske KO mouse fibroblast survival, CellTiter-Glo 72 h.

In the case of `CN1CCC(c2c(O)cc(O)c3c(=O)cc(-c4ccccc4Cl)oc23)C1CO` (stereo not drawn), the AC50 in test [1] was 934 nM (active); in test [2], 1180 nM (active); in test [3] it was 1180 nM (active); in test [4], 1180 nM (active). In addition, in test [5], the IC50 was 1860 nM (active). The fold change in test [6] (setting [8]) is 0.969 (inactive); in test [6] (setting [9]), 0.481. For the same compound, the values for the cell count in test [6] (setting [10]) and in test [6] (setting [11]) were 1620 and 1670, respectively. Besides, the z-score in test [7] (setting [12]) was 0.124 (inactive); in test [7] (setting [13]), -6.97.
For the compound `CCC(=O)Nc1cccc(Oc2nc(Nc3ccc(N4CCN(C)CC4)cc3OC)ncc2Cl)c1`, the AC50 in test [1] is 9340 nM (active); in test [2], 10500 nM (active); in test [3] it was 7420 nM (active); in test [4], 18600 nM (active). In addition, the result in test [5] was inactive. Besides, the fold change in test [6] (setting [8]) is 0.756 (inactive); in test [6] (setting [9]), 0.553. For the same compound, the cell count is 3260 in test [6] (setting [10]) and 4310 in test [6] (setting [11]). Further, the z-score in test [7] (setting [12]) was -0.403 (inactive); in test [7] (setting [13]), 0.64.
For `CCCc1c(OCCCOc2ccc(OCC(=O)O)cc2)ccc(C(C)=O)c1O`, the call in test [1], in test [2], in test [3], in test [4] and in test [5] was inactive. Moreover, the fold change in test [6] (setting [8]) is 0.974 (inactive); in test [6] (setting [9]), 1.33. Also, the cell count is 9670 in test [6] (setting [10]) and 9930 in test [6] (setting [11]).
As for `COc1cc(N2CCC(N(C)C)CC2)ccc1Nc1ncc(Cl)c(Nc2ccccc2P(C)(C)=O)n1`, the AC50 is 1050 nM (active) in test [1], 934 nM (active) in test [2], 417 nM (active) in test [3] and 1660 nM (active) in test [4]. In addition, the IC50 in test [5] was 1860 nM (active). The figures for the fold change in test [6] (setting [8]) and in test [6] (setting [9]) were 1.01 (inactive) and 0.883, respectively. For the same compound, the cell count in test [6] (setting [10]) is 1590; in test [6] (setting [11]) it was 1580. The results for the z-score in test [7] (setting [12]) and in test [7] (setting [13]) were 3.7 (active) and -0.471, respectively.
`COc1cccc(-c2cc(F)ccc2C2Cc3nc(N)nc(C)c3C(=O)N2)n1` (stereo not drawn): the AC50 in test [1] was 29.5 nM (active); in test [2], 41.7 nM (active); in test [3], 29.5 nM (active); in test [4], 37.2 nM (active). The IC50 in test [5] was 74.2 nM (active). Besides, the fold change in test [6] (setting [8]) is 0.968 (inactive); in test [6] (setting [9]), 0.335. In addition, the cell count in test [6] (setting [10]) amounted to 2200; in test [6] (setting [11]) it was 2270. Moreover, the z-score in test [7] (setting [12]) is 2.51 (active); in test [7] (setting [13]) it was -1.33.

Values taken from PubChem BioAssay.
